In the supplement of paper PMC11732987, “Enantioselective OTUD7B fragment discovery through chemoproteomics screening and high-throughput optimisation” (Communications Chemistry, 2025):

Experiments:
Assay in all cases: log2 ratio of Biotin-Ahx-Ub-VS probe labelling (fragment/DMSO); higher = less target engagement (more negative = stronger competition), active = hit call of the paper (q ≤ 0.05, log2 ratio ≤ -1)
Settings in all cases: compound concentration: 200 uM; treatment time: 3 h
[1] = target: T1, ALG13 (UniProt Q9NP73)
T1 sequence (whole entry): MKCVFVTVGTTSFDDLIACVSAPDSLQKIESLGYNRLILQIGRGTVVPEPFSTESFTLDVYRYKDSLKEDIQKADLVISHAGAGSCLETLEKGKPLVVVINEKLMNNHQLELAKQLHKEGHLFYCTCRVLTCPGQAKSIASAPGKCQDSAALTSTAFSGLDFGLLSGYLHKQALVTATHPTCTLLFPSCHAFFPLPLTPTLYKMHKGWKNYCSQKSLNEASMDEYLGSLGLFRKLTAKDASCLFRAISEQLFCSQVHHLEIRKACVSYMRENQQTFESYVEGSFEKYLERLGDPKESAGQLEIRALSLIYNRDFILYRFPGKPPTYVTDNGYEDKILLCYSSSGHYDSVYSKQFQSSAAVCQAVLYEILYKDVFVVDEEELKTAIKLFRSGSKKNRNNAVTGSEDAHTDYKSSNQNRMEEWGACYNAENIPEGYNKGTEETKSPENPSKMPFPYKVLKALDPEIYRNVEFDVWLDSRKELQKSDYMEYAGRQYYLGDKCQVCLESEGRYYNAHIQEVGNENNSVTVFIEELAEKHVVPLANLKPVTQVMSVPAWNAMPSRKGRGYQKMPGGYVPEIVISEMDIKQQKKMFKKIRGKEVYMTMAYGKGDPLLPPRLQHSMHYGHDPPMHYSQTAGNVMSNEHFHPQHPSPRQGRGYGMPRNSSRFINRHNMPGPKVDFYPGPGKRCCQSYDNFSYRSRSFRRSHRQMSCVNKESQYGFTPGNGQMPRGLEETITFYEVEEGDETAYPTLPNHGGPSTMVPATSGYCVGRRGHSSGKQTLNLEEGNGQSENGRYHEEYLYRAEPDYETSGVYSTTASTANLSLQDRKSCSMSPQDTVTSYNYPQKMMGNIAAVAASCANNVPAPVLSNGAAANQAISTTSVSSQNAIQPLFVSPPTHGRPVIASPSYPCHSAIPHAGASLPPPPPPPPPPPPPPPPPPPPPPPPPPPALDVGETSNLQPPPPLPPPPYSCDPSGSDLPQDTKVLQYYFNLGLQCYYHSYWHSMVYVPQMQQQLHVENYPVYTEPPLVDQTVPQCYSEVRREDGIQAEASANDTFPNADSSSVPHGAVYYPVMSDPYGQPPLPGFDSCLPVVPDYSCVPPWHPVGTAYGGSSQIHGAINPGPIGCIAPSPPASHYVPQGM
Procedure, shortened: (§1)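 HEK293T lysate (495 µg per sample, in Tris/CHAPS/IGEPAL buffer with protease inhibitors) was exposed in triplicate for 3 h to fragment at 200 µM or to vehicle, then to Biotin-Ahx-Ub-VS at 0.5 µM final for 1 h. Labelled DUBs were enriched on NeutrAvidin, digested with LysC and trypsin, and analysed by diaPASEF LC-MS/MS. Spectronaut label-free quantities were normalised to the global median, and values are average log2 ratios of fragment over vehicle from an unpaired t-test. Only proteins with ≥2 unique peptides were used.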

[2] = target: ATXN3 (UniProt P54252)
Procedure, shortened: as §1

[3] = target: T2, BAP1 (UniProt Q92560)
T2 sequence (whole entry): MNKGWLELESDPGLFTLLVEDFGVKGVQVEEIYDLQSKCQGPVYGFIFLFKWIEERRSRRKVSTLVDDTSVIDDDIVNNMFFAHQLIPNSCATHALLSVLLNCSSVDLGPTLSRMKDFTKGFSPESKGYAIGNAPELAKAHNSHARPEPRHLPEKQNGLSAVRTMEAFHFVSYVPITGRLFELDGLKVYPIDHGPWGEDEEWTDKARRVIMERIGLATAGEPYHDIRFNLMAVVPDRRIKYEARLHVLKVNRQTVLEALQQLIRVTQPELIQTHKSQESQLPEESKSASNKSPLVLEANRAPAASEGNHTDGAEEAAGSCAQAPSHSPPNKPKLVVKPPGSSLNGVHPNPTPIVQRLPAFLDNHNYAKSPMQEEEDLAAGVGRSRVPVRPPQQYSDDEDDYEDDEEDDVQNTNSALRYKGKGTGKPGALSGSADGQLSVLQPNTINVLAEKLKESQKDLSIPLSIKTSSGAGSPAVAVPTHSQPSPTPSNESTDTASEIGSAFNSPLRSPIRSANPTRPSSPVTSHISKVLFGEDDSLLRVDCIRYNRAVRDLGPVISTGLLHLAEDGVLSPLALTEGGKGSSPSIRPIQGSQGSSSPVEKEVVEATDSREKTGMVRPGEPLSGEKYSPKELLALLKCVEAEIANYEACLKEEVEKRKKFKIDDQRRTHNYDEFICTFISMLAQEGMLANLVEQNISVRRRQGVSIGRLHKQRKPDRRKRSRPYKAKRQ
Procedure, shortened: as §1

[4] = target: EIF3F (UniProt O00303)
Procedure, shortened: as §1

[5] = target: EIF3H (UniProt O15372)
Procedure, shortened: as §1

[6] = target: T3, FAM105A (UniProt Q9NUU6)
T3 sequence (whole entry): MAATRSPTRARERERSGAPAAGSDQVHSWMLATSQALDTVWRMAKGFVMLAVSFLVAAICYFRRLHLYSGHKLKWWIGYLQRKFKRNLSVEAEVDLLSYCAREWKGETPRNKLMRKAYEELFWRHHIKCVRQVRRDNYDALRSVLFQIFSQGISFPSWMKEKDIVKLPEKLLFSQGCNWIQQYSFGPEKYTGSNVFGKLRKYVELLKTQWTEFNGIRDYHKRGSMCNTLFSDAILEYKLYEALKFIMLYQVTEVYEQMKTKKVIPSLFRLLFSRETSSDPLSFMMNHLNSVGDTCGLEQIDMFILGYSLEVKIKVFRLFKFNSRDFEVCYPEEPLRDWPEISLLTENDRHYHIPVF
Procedure, shortened: as §1

[7] = target: OTUB1 (UniProt Q96FW1)
Procedure, shortened: as §1

[8] = target: T4, OTUD4 (UniProt Q01804)
T4 sequence (whole entry): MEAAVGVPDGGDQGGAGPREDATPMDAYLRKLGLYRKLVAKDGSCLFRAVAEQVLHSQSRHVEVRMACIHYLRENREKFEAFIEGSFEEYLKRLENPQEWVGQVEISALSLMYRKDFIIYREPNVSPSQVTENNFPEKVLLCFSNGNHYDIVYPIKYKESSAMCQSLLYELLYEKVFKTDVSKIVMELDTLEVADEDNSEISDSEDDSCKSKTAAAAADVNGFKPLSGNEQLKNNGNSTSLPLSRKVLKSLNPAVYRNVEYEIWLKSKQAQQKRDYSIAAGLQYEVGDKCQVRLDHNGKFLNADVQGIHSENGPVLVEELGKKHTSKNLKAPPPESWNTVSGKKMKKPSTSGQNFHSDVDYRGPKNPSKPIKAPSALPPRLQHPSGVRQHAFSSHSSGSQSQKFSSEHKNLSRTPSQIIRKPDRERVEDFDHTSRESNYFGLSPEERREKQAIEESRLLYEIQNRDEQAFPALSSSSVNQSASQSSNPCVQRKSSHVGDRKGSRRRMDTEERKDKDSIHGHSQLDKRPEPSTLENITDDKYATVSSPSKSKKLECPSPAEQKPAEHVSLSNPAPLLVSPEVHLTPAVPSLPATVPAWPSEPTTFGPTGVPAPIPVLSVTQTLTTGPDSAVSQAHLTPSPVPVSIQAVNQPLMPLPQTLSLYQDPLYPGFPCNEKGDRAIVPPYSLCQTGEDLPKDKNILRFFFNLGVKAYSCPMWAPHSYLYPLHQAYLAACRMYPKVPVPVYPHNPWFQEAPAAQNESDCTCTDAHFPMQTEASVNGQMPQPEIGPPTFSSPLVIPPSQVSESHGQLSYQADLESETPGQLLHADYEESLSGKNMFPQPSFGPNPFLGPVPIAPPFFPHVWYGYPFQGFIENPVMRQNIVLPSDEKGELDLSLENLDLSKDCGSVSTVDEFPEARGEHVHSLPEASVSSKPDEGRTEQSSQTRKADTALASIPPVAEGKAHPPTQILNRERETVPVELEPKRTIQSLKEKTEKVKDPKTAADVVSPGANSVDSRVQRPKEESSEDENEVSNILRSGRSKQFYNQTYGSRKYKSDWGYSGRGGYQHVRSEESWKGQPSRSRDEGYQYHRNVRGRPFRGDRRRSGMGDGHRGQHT
Procedure, shortened: as §1

[9] = target: T5, OTUD5 (UniProt Q96G74)
T5 sequence (whole entry): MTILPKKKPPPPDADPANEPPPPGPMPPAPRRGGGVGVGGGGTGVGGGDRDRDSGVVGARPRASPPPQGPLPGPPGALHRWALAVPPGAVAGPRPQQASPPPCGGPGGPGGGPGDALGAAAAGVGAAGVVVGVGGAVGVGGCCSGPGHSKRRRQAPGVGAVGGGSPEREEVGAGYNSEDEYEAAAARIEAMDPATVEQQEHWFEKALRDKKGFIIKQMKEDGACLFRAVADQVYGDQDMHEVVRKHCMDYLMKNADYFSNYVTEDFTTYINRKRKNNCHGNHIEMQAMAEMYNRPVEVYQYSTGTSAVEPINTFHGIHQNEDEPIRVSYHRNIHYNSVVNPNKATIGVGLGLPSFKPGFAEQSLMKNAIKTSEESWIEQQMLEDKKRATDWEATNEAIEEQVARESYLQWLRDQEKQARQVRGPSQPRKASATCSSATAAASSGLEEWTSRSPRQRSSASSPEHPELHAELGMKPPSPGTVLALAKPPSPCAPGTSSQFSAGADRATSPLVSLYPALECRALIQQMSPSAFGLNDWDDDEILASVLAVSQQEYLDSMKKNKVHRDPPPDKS
Procedure, shortened: as §1

Measured: log2 ratio of Biotin-Ahx-Ub-VS probe labelling

Chain of EIF3F (O00303 whole entry): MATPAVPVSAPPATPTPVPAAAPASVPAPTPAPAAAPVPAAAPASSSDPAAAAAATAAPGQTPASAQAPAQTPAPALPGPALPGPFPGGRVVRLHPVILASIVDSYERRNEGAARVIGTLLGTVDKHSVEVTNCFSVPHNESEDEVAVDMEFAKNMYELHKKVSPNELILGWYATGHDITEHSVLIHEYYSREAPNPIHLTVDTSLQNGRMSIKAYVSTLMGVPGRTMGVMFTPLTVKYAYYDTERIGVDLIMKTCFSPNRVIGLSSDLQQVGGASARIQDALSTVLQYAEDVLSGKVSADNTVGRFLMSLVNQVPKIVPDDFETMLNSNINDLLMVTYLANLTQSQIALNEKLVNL
Chain of EIF3H (O15372 whole entry): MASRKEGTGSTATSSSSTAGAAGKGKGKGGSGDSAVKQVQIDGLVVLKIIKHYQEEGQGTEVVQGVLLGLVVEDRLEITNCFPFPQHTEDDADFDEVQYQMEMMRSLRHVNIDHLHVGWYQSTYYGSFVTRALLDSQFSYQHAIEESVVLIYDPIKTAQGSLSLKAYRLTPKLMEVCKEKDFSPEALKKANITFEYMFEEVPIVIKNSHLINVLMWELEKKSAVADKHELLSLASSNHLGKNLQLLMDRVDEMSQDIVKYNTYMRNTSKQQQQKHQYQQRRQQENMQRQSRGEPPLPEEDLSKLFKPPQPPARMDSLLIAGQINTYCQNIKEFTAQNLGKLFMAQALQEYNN
Chain of ATXN3 (P54252 whole entry): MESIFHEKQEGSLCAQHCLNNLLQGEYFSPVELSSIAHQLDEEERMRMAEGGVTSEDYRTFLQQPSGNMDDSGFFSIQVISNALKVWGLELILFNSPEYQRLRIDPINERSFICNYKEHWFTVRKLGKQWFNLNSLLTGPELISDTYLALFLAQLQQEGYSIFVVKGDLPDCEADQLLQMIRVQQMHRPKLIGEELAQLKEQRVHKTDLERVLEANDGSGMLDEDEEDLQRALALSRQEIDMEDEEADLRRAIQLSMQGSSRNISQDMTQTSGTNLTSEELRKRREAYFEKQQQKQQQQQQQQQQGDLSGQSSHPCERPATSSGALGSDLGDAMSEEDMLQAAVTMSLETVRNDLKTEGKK
Chain of OTUB1 (Q96FW1 whole entry): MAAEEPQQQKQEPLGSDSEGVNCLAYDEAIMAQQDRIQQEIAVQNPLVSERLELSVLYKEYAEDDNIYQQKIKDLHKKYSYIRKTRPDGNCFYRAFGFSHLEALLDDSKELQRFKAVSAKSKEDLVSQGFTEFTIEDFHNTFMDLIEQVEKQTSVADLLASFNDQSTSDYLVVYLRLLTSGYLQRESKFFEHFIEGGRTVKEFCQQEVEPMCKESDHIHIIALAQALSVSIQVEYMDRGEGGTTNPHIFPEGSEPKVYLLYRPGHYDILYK

Cc1nc(CNC(=O)CCl)c2ccccn12.Cl
inactive: [1] -0.085 | [2] -0.101 | [3] -0.847 | [4] -0.26 | [5] 0.233 | [6] -0.142 | [7] -0.107 | [8] -0.199 | [9] -0.159
